# Data as given in PubChem BioAssay (NCI).
# About 83,000 compounds went through this panel and 20% of them were active in at least one assay; those are over-represented in the sample as a whole.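 Cells were grown in 96-well plates and exposed to the test compound at a single concentration for 48 hours; results are reported as percent growth, with values below 10 considered active.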 A number with no mark means an inactive call. Active and inactive are the calls of the source.
# Legend:
# Assay in all cases: NCI-60 one-dose screen, 48 h (100 = growth as untreated, 0 = no growth, -100 = all killed)
# Conditions in all cases: 10 µM unless noted
# SR leukemia = system: SR leukemia
# RPMI-8226 leukemia = system: RPMI-8226 leukemia
# OVCAR-8 ovarian = system: OVCAR-8 ovarian
# OVCAR-5 ovarian = system: OVCAR-5 ovarian
# OVCAR-4 ovarian = system: OVCAR-4 ovarian
# SK-OV-3 ovarian = system: SK-OV-3 ovarian
# IGROV1 ovarian = system: IGROV1 ovarian
# OVCAR-3 ovarian = system: OVCAR-3 ovarian
# HS 578T breast = system: HS 578T breast
# NCI/ADR-RES ovarian = system: NCI/ADR-RES ovarian
# T-47D breast = system: T-47D breast
# BT-549 breast = system: BT-549 breast
# MDA-MB-435 melanoma = system: MDA-MB-435 melanoma
# SW-620 colon = system: SW-620 colon
# MCF7 breast = system: MCF7 breast
# HCT-116 colon = system: HCT-116 colon
# HCC-2998 colon = system: HCC-2998 colon
# KM12 colon = system: KM12 colon
SMILES,growth (SR leukemia),growth (RPMI-8226 leukemia),growth (OVCAR-8 ovarian),growth (OVCAR-5 ovarian),growth (OVCAR-4 ovarian),growth (SK-OV-3 ovarian),growth (IGROV1 ovarian),growth (OVCAR-3 ovarian),growth (HS 578T breast),growth (NCI/ADR-RES ovarian),growth (T-47D breast),growth (BT-549 breast),growth (MDA-MB-435 melanoma),growth (SW-620 colon),growth (MCF7 breast),growth (HCT-116 colon),growth (HCC-2998 colon),growth (KM12 colon)
O=S(=O)(NCCCNc1nccc(-c2c(-c3cccc(O)c3)nc3occn23)n1)c1ccc(Cl)cc1,87.1%,81%,77.5%,130%,108%,75.4%,59.7%,93.2%,92.8%,112%,64.2%,102%,33.8%,109%,82.6%,61.9%,120%,86.2%
CN1CCC(=C(c2ccccc2)c2ccccc2)C(c2ccccc2)C1 (configuration not stated),96.5%,103%,99.3%,90%,104%,115%,81.7%,113%,103%,83.4%,93.7%,97.1%,102%,92.9%,86.7%,71.3%,88.7%,97.3%
Cc1ccc(S(=O)(=O)NNC(=O)/C(=C\c2ccc(Cl)cc2)c2nc3ccccc3s2)cc1,72.8%,87%,88.1%,110%,94.2%,105%,91.4%,96%,98.1%,97.8%,95%,106%,96.9%,93.6%,78.7%,84.3%,103%,96.6%
OC(c1cccc(C(F)(F)F)c1)c1cnccc1NC1CCCCC1 (configuration not stated),51.6%,29.9%,86.9%,95.3%,74.7%,95.9%,76.3%,81.1%,80.6%,79.1%,49.1%,93.5%,86.6%,77.6%,71.4%,51.1%,-11.3% (active),80.8%
CCN(CC)c1ccc(/C=N/NC(=O)CSc2nc3ccccc3c(=O)n2Cc2ccc(S(N)(=O)=O)cc2)c(O)c1,10.4%,17.1%,20.4%,45%,12.6%,21.6%,26.4%,15%,63%,87.2%,6.32% (active),33.6%,13.8%,21.4%,13.3%,21.5%,20.3%,15.2%
COc1ccc(C(=O)CSc2nc(-c3cc(OC)ccc3OC)cc(-c3ccc(Cl)cc3)c2C#N)cc1,65.3%,78.5%,61.2%,81.2%,24.8%,33.3%,62.4%,98.1%,57.8%,77.5%,32.3%,10.8%,26%,50.7%,46.5%,30.2%,78.3%,48.3%
COc1ccc(C(=O)c2cc(C)c(OC)c(C)c2)c(OC)c1NC(C)=O,29.3%,21.2%,16.9%,37.8%,61.6%,11%,31.5%,5.93% (active),14.4%,0.837% (active),60.6%,16.3%,-65.2% (active),,20.8%,8.06% (active),13.8%,8.12% (active)
COc1ccc(N2CCN(c3ccc(NC4=C(Cl)C(=O)c5ncccc5C4=O)cc3)CC2)cc1,12.9%,35.5%,32.9%,84.4%,28.8%,75.9%,-49.7% (active),-3.66% (active),36.3%,83%,33.2%,47.8%,-4.96% (active),,8.91% (active),15.9%,80.8%,63.8%
CCCCCCNC(=O)Oc1ccc(/C(=C(\C)c2ccccc2)c2ccc(OCCN3CCCCC3)cc2)cc1,-8.47% (active),39.6%,76.6%,93.9%,71%,71.8%,63.7%,66.9%,76.3%,63.1%,30.1%,64.2%,68.2%,34.1%,12.7%,33.9%,76.6%,49.2%
O=C(CCN1CCCC1)Nc1ccc2c(NCCc3ccccc3)c3ccccc3nc2c1,-16.1% (active),-41.9% (active),3.23% (active),7.44% (active),-24.6% (active),-6.92% (active),-6.54% (active),-37.8% (active),-25.1% (active),71.5%,1.89% (active),-15.3% (active),-92.1% (active),-44.9% (active),-19.4% (active),-38.2% (active),-56.8% (active),-15.6% (active)
O=S(=O)(NCCCNc1nccc(-c2c(-c3cccc(F)c3)nc3sccn23)n1)c1cccc2ccccc12,62%,44.9%,38.5%,80.9%,40.2%,65.8%,22.3%,68.7%,55.9%,47.1%,18.4%,65%,22.6%,42.1%,37.4%,32.4%,16.3%,26%
COc1cc(C2C3CC4CCCC[C@H]4N3[C@@]3(C(=O)Nc4cc(Cl)ccc43)C2C(=O)c2nc3ccccc3[nH]2)cc(OC)c1OC (some centres not stated),38.3%,23.6%,70.7%,73.7%,56.3%,94.3%,62.1%,69.7%,74%,66.8%,36.3%,76%,53.1%,60.5%,30.4%,34.7%,69.9%,60.6%
NS(=O)(=O)c1ccc(CCN2C(=O)C3C(C2=O)C2(Cl)C(Cl)=C(Cl)C3(Cl)C2(Cl)Cl)cc1 (configuration not stated),98.1%,53%,107%,98.2%,96.2%,115%,97.3%,108%,96.8%,98.7%,94.4%,94.8%,108%,,92.5%,94%,93.8%,105%
COc1cc(/C=C2\COc3ccc(-c4ccccc4)cc3C2=O)cc(OC)c1,58.5%,3.36% (active),56.2%,106%,63.8%,108%,90.8%,69%,92.9%,61%,70.3%,74.7%,66%,62.8%,57.3%,62.1%,,68.5%
CC(Sc1nc2ccccc2c(=O)n1CCc1ccc(S(N)(=O)=O)cc1)C(=O)Nc1ccc(Cl)cc1 (configuration not stated),77.4%,65.9%,72.8%,85.7%,93.2%,125%,86.3%,99.1%,86.5%,77.3%,67.6%,102%,98.7%,98.1%,84.6%,79.9%,103%,97.5%
COc1ccc(C/C(C)=C(/c2ccc(OCCCN(C)C)cc2)c2ccc(OC(C)=O)cc2)cc1,9.44% (active),79.2%,95.5%,85.7%,79.6%,88%,58.4%,91.1%,64.1%,92.3%,56.4%,89%,48.4%,87.8%,18.1%,55.3%,70.3%,80.7%
O=C(/C=C(/C=C/c1coc2ccccc12)OB(F)F)/C=C/c1coc2ccccc12,48.8%,84.9%,87.7%,113%,107%,122%,97.5%,58.2%,91.4%,102%,88.1%,99.3%,48.1%,86.3%,82.8%,75.3%,98.8%,91.3%
